{"source": "PubChem BioAssay (EPA / NIEHS)", "note": "Calls of active or inactive are those of the source. The calls were made as follows: active = hit-call score of the fitted dose curve at least 0.9, where 1 is the maximum; inactive = score below 0.9."}
{"read-out": "UDP glucuronosyltransferase (UGT1A6), UGT1A6 (gene 54578)", "assay": "LTEA_HepaRG_UGT1A6: Life Technologies and Expression Analysis (LTEA) Assay for UDP glucuronosyltransferase (UGT1A6) using HepaRG (AID 2283539)", "settings": "mRNA level, 48 h; actives raise or lower the signal", "experimental": "LTEA_HepaRG is a cell based, multiplexed-readout assay that uses HepaRG, a human liver cell line, with measurements taken at 48 hours after chemical dosing on a 96-well plate.LTEA_HepaRG_UGT1A6 is one of 102 assay component(s) measured in the LTEA HepaRG cell culture assay. It is a marker of NR mediated metabolism.Data from the assay component LTEA_HepaRG_UGT1A6 was analyzed into 1 endpoint. This assay endpoint, LTEA_HepaRG_UGT1A6, was analyzed with bidirectional fitting relative to DMSO as the negative control and baseline of activity. Using a type of inducible reporter, measures of mRNA induction for gain or loss-of-signal activity can be used to understand regulation of transcription factor activity. To generalize the intended target to other relatable targets, this assay endpoint is annotated to the transferase intended target family, where the subfamily is glucuronosyltransferase.\nA total of 1060 chemcials from the ToxCast library were tested in eight-point concentration-response experiments. Cell culture and cytotoxicity assays were conducted at Thermo Fisher Scientific's Custom Services facility (Madison, WI). A single lot of human HepaRG cells (Thermo Fisher Scientific, Frederick, MD) was used for the cell culture experiments. 96-well format collagen type I coated plates of human HepaRG cells were prepared using established methods. Briefly, cryopreserved HepaRG cells were thawed, plated at a density of approximately 100,000 cells/well in HepaRG Thaw, Plate, and General Purpose media (HPRG770, Thermo Fisher Scientific), and incubated for 48 hours. 0.5% DMSO was selected as vehicle control to balance the requisite need of DMSO in HepaRG cultures to maintain differentiation (for example, baseline metabolism, proportions of hepatocytes vs. cholangiocytes), while enabling further hepatic receptor pathway activation (for example, PXR and CAR) in response to chemical exposure. 48 hours after plating, the culture medium was replaced with HepaRG Serum-Free Incudtion Media. Cells were exposed to each test chemical in duplicate and maintained in CO2 incubators for another 48 hours. Chemical plates were thawed to room temperature and 200x concentrations of treatment groups were prepared. 8-point conentration-reponse curves were made with the highest exposure at 100 uM, followed by half-log dilutions, all in 0.5% DMSO. Each test plate contained variouse controls, induction positive controls (1mM phenobarbital), cytotoxicity positive controls ([…] aflatoxin B1), vehicle controls (0.5% DMSO), and total lysis controls (0.5% DMSO). Cell morphology images were taken using an Essen IncuCyte FLR automated microscope, with six 96-well plates imaged in about 24 minutes. Images were captured and exported and JPEG files. Spent culture media was transfered to black-well plates for the LDH assay, and remaining media was sorted at -80 C for later use. Cells were treated with RLT buffer and frozen until shipped for gene expression analysis. Total RNA was isolated from the cell suspension in 75 uL of Buffer RLT (Qiagen, Germantown, MD 20874) by Quintiles/Expression Analysis (Durham, NC) using a custom isolation procedure. Total RNA from each plate well was transferred to a preamplification plate. Fluidigm's 96.96 Dynamic ArrayTM (Fluidigm, Amsterdam, the Netherlands) technology was used for gene expression analyses by quantitative reverse transcription polymerase chain reaction (qRT-PCR, performed by Quintiles/Expression Analysis, Durham, NC)89. Standard TaqManTM Assays (Applied Biosystems/ThermoFisher Scientific, Foster City, CA) were used to assess the expression of 93 genes selected based on their selectivity and sensitivity to important hepatic receptors known to be modulated by environmental chemicals; importance in human hepatocyte functionality; and hepatotoxicity. […]"}
{"smiles": "CCCCCCCCCCCCCCC", "outcome": "inactive"}
{"smiles": "CCC(C)c1ccccc1O", "note": "(stereo unspecified)", "outcome": "inactive"}
{"smiles": "CCCCc1oc2ccccc2c1C(=O)c1cc(I)c(OCCN(CC)CC)c(I)c1", "AC50": "55.5 µM (active)"}
{"smiles": "CN(C)CCOC(c1ccccc1)c1ccccc1", "outcome": "inactive"}
{"smiles": "N=C(N)c1ccc(OCCCCCOc2ccc(C(=N)N)cc2)cc1", "AC50": "37.8 µM (active)"}
{"smiles": "Cc1[nH]nc2c1N=C(c1ccccc1Cl)c1cc([N+](=O)[O-])ccc1N2", "AC50": "86.8 µM (active)"}
{"smiles": "CCCCC(CC)C(=O)O", "note": "(stereo unspecified)", "outcome": "inactive"}
{"smiles": "O=C1NS(=O)(=O)c2ccccc21", "outcome": "inactive"}
{"smiles": "O=C(CCCN1CCC(O)(c2ccc(Cl)cc2)CC1)c1ccc(F)cc1", "AC50": "76.1 µM (active)"}
{"smiles": "CCCCCCCCCCCCOS(=O)(=O)O", "AC50": "81 µM (active)"}
{"smiles": "CN(Cc1cnc2nc(N)nc(N)c2n1)c1ccc(C(=O)N[C@@H](CCC(=O)O)C(=O)O)cc1", "outcome": "inactive"}
{"smiles": "O=C(c1ccccc1)c1ccccc1", "outcome": "inactive"}
{"smiles": "CC(=O)Nc1ccc(O)cc1", "outcome": "inactive"}
{"smiles": "CS(=O)(=O)c1ccc([C@@H](CC2CCCC2)C(=O)Nc2cnccn2)cc1Cl", "AC50": "89.2 µM (active)"}
{"smiles": "CCCCC=O", "outcome": "inactive"}
{"smiles": "OCC(CO)(CBr)CBr", "outcome": "inactive"}
